Compounds with a hit are over-represented: about 5.1% of the library has one in this group of screens.
S1P4 agonist: S1P4 receptor agonists, primary screen, cell-based; 220,000 tested, 0.35% active; S1P4-expressing cell line, agonist reporter assay; AID 1509, 2009; activation, % at 4.98 µM; Sphingosine 1-phosphate receptor 4 (Homo sapiens), O95977; in the data active = activation above about 11%
KCC2 mod: KCC2 cotransporter modulators, thallium flux, primary screen, cell-based, HEK293 KCC2, FluoZin-2 fluorescence, MLSMR; 190,000 tested, 2.2% active; AID 1456, 2008; B-score of Tl+ flux slope (higher = more flux/activation; lower = inhibition) at 10 µM; KCC2 cells, thallium flux FluoZin-2 fluorescence; Solute carrier family 12 member 5 (Homo sapiens), Q9H2X9;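 active = thallium flux slope and its plate-corrected score both differing from the plate sample mean at a set confidence after two filtering rounds, in either direction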;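 also: slope of fluorescence scaled to starting intensity during 10 to 20 s after thallium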
Target sequence (Q9H2X9 whole entry, looked up): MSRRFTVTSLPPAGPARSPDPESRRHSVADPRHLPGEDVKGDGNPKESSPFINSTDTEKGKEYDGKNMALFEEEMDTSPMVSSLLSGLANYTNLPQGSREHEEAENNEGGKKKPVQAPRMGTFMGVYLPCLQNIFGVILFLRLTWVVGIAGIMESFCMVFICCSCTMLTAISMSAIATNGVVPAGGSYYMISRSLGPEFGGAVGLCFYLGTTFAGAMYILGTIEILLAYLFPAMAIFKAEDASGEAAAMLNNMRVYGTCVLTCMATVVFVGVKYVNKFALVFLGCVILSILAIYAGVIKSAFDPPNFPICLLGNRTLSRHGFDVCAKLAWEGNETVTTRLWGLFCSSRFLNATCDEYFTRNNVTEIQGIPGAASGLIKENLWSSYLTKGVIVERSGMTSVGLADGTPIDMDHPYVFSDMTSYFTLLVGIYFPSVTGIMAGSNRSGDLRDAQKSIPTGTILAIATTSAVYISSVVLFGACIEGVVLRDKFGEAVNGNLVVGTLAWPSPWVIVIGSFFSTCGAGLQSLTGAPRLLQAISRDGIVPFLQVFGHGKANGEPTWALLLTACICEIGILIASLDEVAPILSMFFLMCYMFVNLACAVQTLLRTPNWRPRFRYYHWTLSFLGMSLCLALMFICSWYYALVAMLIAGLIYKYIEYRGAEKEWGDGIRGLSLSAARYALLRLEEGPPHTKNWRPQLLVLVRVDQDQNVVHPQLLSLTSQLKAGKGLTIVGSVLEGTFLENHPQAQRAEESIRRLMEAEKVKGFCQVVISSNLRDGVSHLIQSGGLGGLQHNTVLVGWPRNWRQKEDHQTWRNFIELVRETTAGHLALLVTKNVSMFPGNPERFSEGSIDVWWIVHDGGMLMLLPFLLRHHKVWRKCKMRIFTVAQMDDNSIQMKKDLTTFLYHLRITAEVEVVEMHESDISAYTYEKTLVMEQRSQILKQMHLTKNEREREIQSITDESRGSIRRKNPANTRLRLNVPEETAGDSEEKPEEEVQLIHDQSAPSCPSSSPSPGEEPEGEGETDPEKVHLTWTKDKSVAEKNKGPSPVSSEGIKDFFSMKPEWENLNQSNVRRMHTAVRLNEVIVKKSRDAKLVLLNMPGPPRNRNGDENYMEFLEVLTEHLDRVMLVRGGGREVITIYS
S1P3 antag: S1P3 receptor antagonists, primary screen, cell-based. AID 485, 2006. inhibition, % at 4.98 µM. 170,000 tested, 0.27% active. Sphingosine 1-phosphate receptor 3 (Homo sapiens), Q99500. CHO S1P3 NFAT-BLA reporter, FRET fluorescence, antagonist mode;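 active = inhibition above the plate cutoff, the mean inhibition of test wells on that plate plus 3 SD, cut at about 28% in these data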;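 also: cells challenged with S1P at its EC80 of 0.8 µM; blue over green emission ratio from cleaved BLA substrate after 4 h stimulation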
ROMK mod: ROMK potassium channel modulators, primary screen, cell-based, thallium flux, MLSMR library | AID 1918, 2009 | ATP-sensitive inward rectifier potassium channel 1 (Homo sapiens), P48048 | B-score at 10 µM | 130,000 tested, 2% active | Tet-inducible ROMK, thallium flux fluorescence; actives lie on both sides;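 active = signal ratio slope over the read window, or its plate-corrected B-score, at least 3 SD from the plate mean, either direction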;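 also: B-score of the F/F0 ratio slope over 7 to 12 s after thallium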
RAM inhibit: inhibitors of the yeast RAM network, primary screen, dse1pr::URA3 reporter, 5-FOA selection; S. cerevisiae dse1pr::URA3 reporter, 5-FOA growth OD615, 2 d; analog-sensitive cbk1-as2 kinase mutant strain; inhibition, % at 50 µM; 190,000 tested, 1.8% active; AID 868, 2007;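 active = inhibition above a set limit, 3 SD over mean compound inhibition, cut at about 8.4% in these data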;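 also: inhibition rescues growth on 5-FOA so higher OD means more RAM inhibition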
S1P4 antag: S1P4 receptor antagonists, primary screen, cell-based; S1P4-expressing cells, antagonist mode, reporter read-out; inhibition, % at 4.98 µM; 220,000 tested, 0.26% active; AID 1510, 2009; in the data active = inhibition above about 29%
KCC2 secondary: KCC2 modulators in sodium-free buffer, confirmation, cell-based, HEK293 KCC2, thallium flux, secondary assay; FluoZin2 fluorescence; stronger effect = higher value; 3,700 tested, 15% active; AID 1713, 2009; shares compounds with KCC2 mod; normalised thallium flux (F/F0 slope) at 10 µM;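 active = thallium flux slope above the same plate's solvent-only control mean plus 3 SD; inconclusive = the two replicate wells disagree; inactive = no significant difference from solvent-only control wells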
KCC2 bumet counter: thallium flux persisting under bumetanide in KCC2 cells, confirmation, counter-screen for KCC2 modulator project, cell-based, HEK293 KCC2, FluoZin2, secondary assay 3. shares compounds with KCC2 mod. HEK293-KCC2 + bumetanide/ouabain; stronger effect = higher value. normalized thallium flux at 10 µM. 3,700 tested, 49% active. AID 1714, 2009;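 active = thallium entry rate above the same plate's blocked-transporter control wells by more than 3 SD; inconclusive = the two repeat wells disagree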;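 also: raw slope of fluorescence over initial fluorescence between 10 and 20 s after thallium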
KCC2 secondary2: KCC2 modulators without ouabain present, confirmation, cell-based, HEK293 KCC2, thallium flux, FluoZin2, secondary assay 2; thallium flux FluoZin2 fluorescence; actives lie on both sides; F/F0 rise rate, 10–20 s post-thallium; shares compounds with KCC2 mod; 3,700 tested, 23% active; normalized thallium flux at 10 µM;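 active = thallium flux slope more than 3 SD above or below the plate's solvent-only control mean, mostly below; inconclusive = the two repeat wells disagreed; inactive = no significant shift from solvent-only controls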
HEK293 Tl flux: thallium flux modulation in parental HEK cells, confirmation, counter-screen for KCC2 modulator project, cell-based, counterscreen 1; 3,700 tested, 46% active; HEK293 parental cells, thallium flux FluoZin2, ouabain; baseline-ratio fluorescence slope, 10–20 s after thallium; thallium flux rate (normalised fluorescence) at 10 µM; shares compounds with KCC2 mod;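 active = thallium flux rate significantly above the same plate's solvent-only control wells, beyond their mean plus 3 SD; inconclusive = the two replicate wells gave conflicting results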
KCC2 ouabain: KCC2 inhibitors and activators, ouabain retest, confirmation, HEK-KCC2 cells; raw Tl+ flux slope (below DMSO = inhibition, above = activation) at 10 µM; shares compounds with KCC2 mod; AID 1717, 2009; HEK293-KCC2, thallium flux FluoZin2 fluorescence; bidirectional: low = inhibitor, high = activator; 3,700 tested, 48% active;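 active = thallium flux slope beyond 3 SD from same-plate DMSO control mean in most replicates, usually higher, sometimes lower; inconclusive = repeat tests gave conflicting results; inactive = no significant difference from controls in most replicates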;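 also: slope of initial-normalized fluorescence between seconds 10 and 20 after thallium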
HEK counter2: native HEK Tl+ uptake effects, second counter-screen – HEK cells, counterscreen 2, counter-screen for KCC2 modulator project, confirmation; shares compounds with KCC2 mod; HEK293 parental, thallium flux FluoZin-2 fluorescence slope; thallium flux slope at 10 µM; 3,700 tested, 33% active; AID 1718, 2009;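 active = thallium flux slope above the same plate's solvent-control mean plus 3 SD in both duplicate wells; inconclusive = duplicate wells that disagreed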;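 also: run without ouabain in cells lacking the KCC2 cotransporter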
Hits are given with their value; . = inactive; ? = inconclusive; / = no result shown.

SMILES	S1P4 agonist	KCC2 mod	S1P3 antag	ROMK mod	RAM inhibit	S1P4 antag	KCC2 secondary	KCC2 bumet counter	KCC2 secondary2	HEK293 Tl flux	KCC2 ouabain	HEK counter2
CCOC(=O)c1ccc(NC(=O)CCOc2ccc(OC)cc2)cc1	.	/	/	.	.	.	.	.	.	.	.	.
CN(C)c1ccc(/C=N/n2c(-c3ccccc3Br)n[nH]c2=S)cc1	.	5.8	.	.	/	.	.	0.023	.	0.012	?	.
C=CCn1c(-c2ccco2)n[nH]c1=S	.	/	.	.	.	.	.	.	.	.	.	.
CC1CC(=O)c2cnc(Nc3cccc(C(F)(F)F)c3)nc2C1 (stereo unspecified)	.	-3	.	/	.	.	0.012	?	.	.	.	.
O=C(CSc1n[nH]c(-c2ccccc2)n1)NCc1cccc(C(=O)O)c1	.	.	.	.	.	.	/	/	/	/	/	/
Cc1ccc(C2C3=C(CC(C)(C)CC3=O)OC3=C2C(=O)CC(C)(C)C3)cc1	.	.	.	.	.	.	/	/	/	/	/	/
O=C(Cc1coc(-c2ccc(F)cc2)n1)Nc1ccccc1	.	-3.8	.	/	.	.	.	.	?	.	0.035	.
CC(C)(C)C(=O)COC(=O)C1CC(=O)N(c2ccccc2)C1 (stereo unspecified)	.	.	.	.	.	.	/	/	/	/	/	/
Cc1ccc(NC(=S)N/N=C2\CCCCC2C)cc1 (stereo unspecified)	.	6.9	.	.	.	.	.	0.032	0.039	0.02	0.033	0.022
CC(=O)Nc1ccc(NC(=O)c2ccc(CSc3ccccc3)o2)cc1	.	-4.1	.	.	.	.	.	.	0.025	.	0.015	?
COc1ccc2[nH]c(=O)c(CN(Cc3ccccc3OC)Cc3nnnn3CC3CCCO3)cc2c1 (stereo unspecified)	.	8.6	.	/	.	.	.	.	.	.	.	.
CCOc1ccc(NC(=O)CC2C(=O)N(C)C(=S)N2CCCc2ccccc2)cc1 (stereo unspecified)	.	.	.	.	.	.	/	/	/	/	/	/
Fc1ccccc1NC(=S)NNc1ncc(C(F)(F)F)cc1Cl	.	6.91	/	.	.	.	.	0.0522	.	0.0112	?	0.0105
O=C(COc1ccc(Cl)cc1Cl)NC(=O)N1CCCCC1	.	.	.	/	.	.	/	/	/	/	/	/
COc1ccc(NC(=O)CSc2nnc(-c3ccncc3)n2C)cc1	.	.	.	/	.	.	/	/	/	/	/	/
O=C(CSc1nnc(SCc2cccc3ccccc23)s1)N/N=C/C=C/c1ccccc1[N+](=O)[O-]	.	.	.	.	.	.	/	/	/	/	/	/

High-throughput results from PubChem BioAssay.
